The results in this text go back to PubChem BioAssay (Tox21).

Values without a mark were called inactive. Calls follow the shape of the full dose curve.
% is scaled to controls: 0 for no effect and ±100 for the full control effect.

Chain of Acetylcholinesterase (Homo sapiens) (P22303 whole entry, looked up): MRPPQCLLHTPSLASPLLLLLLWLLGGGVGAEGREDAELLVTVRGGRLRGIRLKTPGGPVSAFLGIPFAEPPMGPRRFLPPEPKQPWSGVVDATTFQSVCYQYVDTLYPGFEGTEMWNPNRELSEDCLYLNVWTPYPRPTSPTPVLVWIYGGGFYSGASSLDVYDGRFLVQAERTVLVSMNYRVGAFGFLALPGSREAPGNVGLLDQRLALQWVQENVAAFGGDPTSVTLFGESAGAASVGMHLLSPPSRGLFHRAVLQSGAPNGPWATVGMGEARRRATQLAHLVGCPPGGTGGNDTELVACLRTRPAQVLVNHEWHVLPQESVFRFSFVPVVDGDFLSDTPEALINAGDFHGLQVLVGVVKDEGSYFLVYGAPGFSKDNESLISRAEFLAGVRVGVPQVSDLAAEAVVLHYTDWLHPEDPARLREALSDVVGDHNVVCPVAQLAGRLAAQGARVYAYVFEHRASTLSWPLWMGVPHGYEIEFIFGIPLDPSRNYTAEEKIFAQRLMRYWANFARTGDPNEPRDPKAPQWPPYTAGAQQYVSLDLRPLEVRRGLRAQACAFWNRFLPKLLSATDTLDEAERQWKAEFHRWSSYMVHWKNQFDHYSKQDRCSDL

This assay addresses Acetylcholinesterase (Homo sapiens) (UniProt P22303). Briefly: Acetylcholinesterase (AChE) small molecule antagonists: enzyme-based qHTS assay with human liver microsomes (AID 1347399). Also: nearly all actives have a fitted effect of over 60% in size. As to conditions: Potency: qHTS inhibition; outcome: qHTS inhibition; series mostly up to 115 µM; activity change, negative = inhibition: at the top concentration. A digest of the protocol: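 Recombinant human AChE (50 mU/mL in the enzyme mix) and human liver microsomes (0.25 mg/mL final) were preincubated with compound and NADPH (0.25 mg/mL final) for 30 min at 37 C. Acetylthiocholine/DTNB was then added; thiocholine was read colorimetrically after 10 min at room temperature.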
Regarding `O=[N+]([O-])c1cccc(I)c1`, the “activity change, negative = inhibition” value is -1.89%.

On to `OC1CCCCC1c1ccccc1` (stereo unspecified), for which the “activity change, negative = inhibition” value was -0.646%.

For the molecule `Cc1ccc(C(N)=O)cc1N`, the “activity change, negative = inhibition” value was -0.154%.

With `CC(=O)OCC(C)OC(C)=O` (stereo unspecified), the “activity change, negative = inhibition” value was -3.36%.

`C=CC(=O)OCCOCC(CC)(COCCOC(=O)C=C)COCCOC(=O)C=C`: the “activity change, negative = inhibition” value is -2.04%.

In the case of `c1ccc(-c2nc[nH]c2-c2ccccc2)cc1`, the “activity change, negative = inhibition” value is -1.35% [at 53 µM].

`NC1CCN(c2nc3c(cc2F)c(=O)c(C(=O)O)cn3-c2ccc(F)cc2F)C1` (stereo unspecified): the “activity change, negative = inhibition” value was 2.29% [at 53 µM].

As to `CC(=O)CC(=O)Nc1ccc2[nH]c(=O)[nH]c2c1`, the “activity change, negative = inhibition” value was 1.86%.

`CCCCc1ccc(N)cc1`: the “activity change, negative = inhibition” value was 0.0746%.

As for `CC(C)CCOCc1ccccc1`, the “activity change, negative = inhibition” value was 1.17%.

On to `Nc1ccc(F)c([N+](=O)[O-])c1`, for which the “activity change, negative = inhibition” value was 0.569%.

`NCC(=O)O`: the activity change, negative = inhibition was 0.434% [at 23.6 µM].

As for `CCOc1ccc(N)c([N+](=O)[O-])c1`, the “activity change, negative = inhibition” value was 6.04%.

Turning to `Cc1cccc2nccnc12`, the “activity change, negative = inhibition” value was 0.229%.

For `O=C(O)COc1ccc2ccccc2c1`, the “activity change, negative = inhibition” value was -2.16%.

On to `Cc1cc(S(=O)(=O)O)ccc1N=Nc1c(O)ccc2ccccc12`, for which the “activity change, negative = inhibition” value is -21.7%.

In the case of `COC(C)=O`, the “activity change, negative = inhibition” value was -0.678%.

As for `CN1C(C)(C)CCCC1(C)C`, the “activity change, negative = inhibition” value was -1.76% [at 53 µM].

For `Cc1cc(C)c(C=O)c(C)c1`, the “activity change, negative = inhibition” value is -0.324%.

For the molecule `CCOC(=O)/C=C(C)/C=C/C=C(C)/C=C/c1c(C)cc(OC)c(C)c1C`, the “activity change, negative = inhibition” value was 5.2% [at 53 µM].

For the molecule `CC1CCCO1` (stereo unspecified), the “activity change, negative = inhibition” value was -2.02%.

For `CCC(=O)/C=C/c1ccc(OC)cc1`, the “activity change, negative = inhibition” value is 0%.

As for `O=C(NCCO[N+](=O)[O-])c1cccnc1`, the “activity change, negative = inhibition” value is -0.924% [at 53 µM].

As for `CC(=O)OCC(=O)[C@@]1(O)CC[C@H]2[C@@H]3CCC4=CC(=O)C=C[C@]4(C)[C@@]3(F)[C@@H](O)C[C@@]21C`, the “activity change, negative = inhibition” value was -0.317% [at 53 µM].

As for `CC(=O)Nc1cccc(C)c1`, the “activity change, negative = inhibition” value is -0.511%.

Regarding `CN(C)CCc1c[nH]c2ccc(CS(=O)(=O)N3CCCC3)cc12`, the “activity change, negative = inhibition” value is 3.53% [at 53 µM].
